Assay results taken from the supplement of paper PMC11417369.
In all, about 25,000 sequences were measured (“ln(normalized median fluorescence intensity)”: median about 9.3, highest 2% from about 10 on). Only a selection was taken, and the highest values are over-represented in it overall.

system: PF3D7_0420300 AP2 domain 1 (GST-tagged); test: gcPBM binding intensity (ln(normalized median fluorescence intensity)); higher = stronger DNA binding
Method in brief: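 Binding intensity is the highest Masliner-normalised natural-log median intensity over replicate spots in either probe orientation. To obtain it, GST-tagged P. falciparum DNA-binding domains made in E. coli were incubated for 1 h on an Agilent 4 × 180k array of primer-extended double-stranded 36-bp intergenic genomic probes plus negative controls. Detection used Alexa488 anti-GST antibody with scanning at 488 nm.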

Sequence | gcPBM binding intensity (ln)
AATATAAACAAACACACACACATATATATATATATT [CACACA_site5592] | 10.1
TTTATAAAAATATACACACATACAAATATGCATATA [CACACA_site712] | 9.44
AATGTACACGCACCCACACACAAACAAATATAAATA [CACACA_site7319] | 9.81
AAAAACTAACTGTATTGTACTCTCTTATAAATTCAC [XGTACX_site8967] | 9.15
ATTTCATACAGACACACACACAAACAAACATATATA [CACACA_site979] | 10.1
TATCCATATTTGTTCACACACACACCGATTTATATA [CACACA_site5888] | 10.1
CACACCCACAGACACACACACACATATATAATATAT [CACACA_site594] | 10.2
ATAAAATACAGATAAACACACATATAAACACCCATA [CACACA_site5381] | 9.92
AATAATAAACACAATCAAATAAAATATGAAATATAA [GTGCAC_negctrl_site307] | 9.46
AAAAAAAAAAAAAAAAAAAAAAAAAAATGAGATACA [GTGCAC_negctrl_site160] | 9.13
TATAAATAGAGACACACACACATATAAATAAATATT [CACACA_site7854] | 10.1
ATAATATGAAAACACACACACACACTAATAAAAAAA [CACACA_site8617] | 10.2
TTTCAAAATGTGTAAAATAAAAATAATATCATTACA [TGCATGCA_negctrl_site521] | 9.08
AAGCATACATCAAGCACACACACACCCACAGAGACA [CACACA_site4362] | 9.89
CTCAACAAAATATGAGTGCATTGTTATTACATATAT | 9.32
ATAAAAATAAAAAGTGTGCACACAAAAATATATATA [GTGCAC_site9931] | 9.9
AAATATATACTACCGATGCACTAAATATAAACACAT [GTGCAC_site9777] | 9.67
TGGCATATATATAAATGTACTTTCTTTCTATCTGTT [XGTACX_site8483] | 9.34
TTCAAAATAAAAAATTCACACACATATATATATATA [CACACA_site8653] | 9.33
TATTTATAATTATAATAATATATATATATATATATA [TGCATGCA_negctrl_site173] | 8.83
GAAATAGAGAAACACACACACATATATTTATGTATT [CACACA_site3967] | 9.99
TCATAGTATAAACACACACACACACCCATATATATA [CACACA_site8512] | 10.3
TACAAAAATATATAAACACACAAATATAATATATAT [CACACA_site2942] | 9.74

Sequence | gcPBM binding intensity (ln)
TATACATACACATACACACATACACCCATACACATA [CACACA_site1746] | 9.93
TATATATATATATATGGTACAGTTTATGCCTTTTAA [XGTACX_site6695] | 9.14
TACAATCTAAAATACACACACACAAACATATATTTA [CACACA_site3702] | 10.2
TTTAAAGTTTTATACACACACCAAAGTTATTCTAAT [CACACA_site6432] | 9.56
TGAAAAGATAAAAAAAGTACACACACACATATATAT [XGTACX_site6504] | 10.2
TATAAATATAAATACACACACATATATATTATATAT [CACACA_site4496] | 9.85
GTTCATAAATTAAACACACACACACCCCTGGATACC [CACACA_site3331] | 10.2
AGTATACATATATATACACACACACCGATATATATA [CACACA_site8357] | 10.1
ATATGTAGAATAAAAAAAAAAAAAAAAAAAAAAAAT [CACACA_negctrl_site621] | 9.39
AATACACGCAGACACACACACACACGCACATATATA [CACACA_site6447] | 10.3
ATTCTACACCCACATACACACATATATATATATATA [CACACA_site3426] | 9.84
CACATACACATACAAACACACATTATATATATATAT [CACACA_site8460] | 9.62
AATATTAAAATATAAACACACAAAATTCAATTATAT [CACACA_site5971] | 9.61
CCTTTATAATTGGAAACACACATATAAAGTATATAT [CACACA_site3900] | 9.2
TATATACGCATGCGCACACACAAGTGGGAAATTTGG [CACACA_site1785] | 9.52
ATTTTTGTAAATACATGTACATATATATGCATATCC [XGTACX_site6353] | 9.49
ATTAAATATATTTTGCGTACACAAAAAAATACGTTC [XGTACX_site3862] | 9.15
CCTAAATAATATCTATCACACACGCATATATACATA [CACACA_site8838] | 9.56
TATTTATTAAAACACACACACACACCGACAAAATAA [CACACA_site4293] | 10.1
AAAAAAAACAGACACACACACATAAATATAAATAAA [CACACA_site6214] | 9.96
CAAACCCACGGACACACACACACAAAAATGATTAAA [CACACA_site5365] | 9.93
TTATTTTTTAAAAGTAGTACAAATTTTTATAGAAAA [XGTACX_site7407] | 8.46
ATATATATTTATATATGTACATATTTTTGTGTATTT [XGTACX_site1183] | 9.55

Sequence | gcPBM binding intensity (ln)
AAAAAAAAAAAACACACACACATATATATATATATA [CACACA_site732] | 9.75
TGGTAATACCCATACACACACACATACACATATATA [CACACA_site8877] | 10.1
TACATACATACATACACACACACATATATATACATA [CACACA_site853] | 10.1
GTATACATGCAAATTTTTATTTACAACCCCAAAAAG [XGTACX_negctrl_site255] | 9.23
ATATATACATATAACACACACATATATATATATATA [CACACA_site2575] | 9.56
CACGCATACAGACACACACACACACCGATATATATA [CACACA_site8113] | 10.3
ATATATCTGTATGGCACACACGGATAAATATATATA [CACACA_site4668] | 9.52
AATAAATATAAAAATGCACACACACTAATAAAAAAA [CACACA_site8201] | 10.2
AACAACTATTACTGCACACATTCTTACACTATATAA [CACACA_site654] | 9.75
GTTTGGTGGTGTTTTGGTACGTACGGGGGGGTATGT [XGTACX_site1983] | 10.9
AAAGAATAATTAAATACACACATATTGCAGTAAAAA [CACACA_site7201] | 9.69
TGAACACAGACAAATACACACAAAAAAAATAAATAA [CACACA_site4298] | 9.79
ACATTTATATATAATTGTACCCTACATTCTCTTTTT [XGTACX_site189] | 9.5
CAAAAATAAATATAAACACACAATAAATAAATAAAT [CACACA_site891] | 9.91
TATAAATTTATAAATAGTACATATATTTATATATAT [XGTACX_site6433] | 9.07
TTTATAACATTTAAGAGTACAAAAAAATAAATAAAT [XGTACX_site1264] | 9.37
ACATCAAGCAGACACACACACACACCCACCCACCGA [CACACA_site371] | 10.2
ATAATATATATTAATACACACACACCGATATATATA [CACACA_site9261] | 10.1
CAAAGACACAAACACACACACACATACATACATACA [CACACA_site453] | 10.1
TACATACACAAATACACACACAAATACATACACAAA [CACACA_site704] | 10.1
CACCCATACAGACATACACACACATATATATTAATA [CACACA_site8077] | 9.87
TTAATATATTAAATCTTACACACTAAAAAATATGTA [CACACA_site307] | 9.16
TAAATAAATTTATACACACACACACGGATATAAATA [CACACA_site6532] | 10.1

Sequence | gcPBM binding intensity (ln)
TAAATATATATATACACACACATACACAAAAAAAAA [CACACA_site3580] | 10.1
GTTTAAAAAAATTATCAACTTTAAAAAGGTAACATT [XGTACX_negctrl_site203] | 8.99
TATAAAATGACTATATATAATATTAAAAAAAAAAAA [TGCATGCA_negctrl_site387] | 9.11
TTGTTCTAATATATTGCACACGTAAAAATATAGGTA [CACACA_site8195] | 9.3
AAAGACGTTTATAAATGTACATACACTTTAAAAGTT [XGTACX_site8753] | 9.08
ATTGGACTATAAATAGGTACACATATATATATATAT [XGTACX_site7562] | 9.59
ACATATTATAGGAATACACACAAAAACTTATCGGTA [CACACA_site7587] | 9.87
ACATATACAAAACACACACACAACGTTTTAATAAAT [CACACA_site1979] | 10.1
ATATTATAATTAAAACGTACGTATTTATGAATTCAT [XGTACX_site1047] | 9.16
AACAAACACGGACACACACACACACTAGAATGATTA [CACACA_site5364] | 10.2
TACAGATACGGACACACACACACACCCAGACAAAAA [CACACA_site4432] | 10
ACAGAAAAAAGACACACACACATAATATACATACAT [CACACA_site6991] | 10.2
ATAATAATATAAAAATGTACATATATTTATAATTGT [XGTACX_site3429] | 9.23
AATGCTATCATTAATGCACACATTTAAAATTAATAT [CACACA_site3548] | 9.22
AACATTATAGGACACACACACACATATATATATATA [CACACA_site4721] | 10.2
ATTTTTTGGAAAAGAAGTACAATGGATTTATACGTT [XGTACX_site891] | 9.09
TATATTAAAAAAAAATGTACATATATATAATATATA [XGTACX_site1935] | 9.19
AAGGATCACGCACAAACACACATATTTATATTTATA [CACACA_site6405] | 9.47
ATTATATAATTGTCTTCACACACACCGATATATATA [CACACA_site8883] | 9.93
TCTTTTTAGATATATACACACCGTGTCTACCTATAC [CACACA_site7551] | 9.41
TATATACATACATATACACACATATATATATATATA [CACACA_site401] | 9.44
TATGTGAATATAATCACACACAATACGGAAACCCAC [CACACA_site2725] | 9.77
CATACACCCATACATACACACATACATACACCCATA [CACACA_site5124] | 9.78
